The full ranking holds about 16,000 sequences; the median of “rpm ratio (pull-down/input)” is about 0.5, and the highest 2% start at about 5.5. This is one part of a sample in which the highest values are shown more often than they occur.

In this assay the target is T1, MBP-FoxP3dN (Mus musculus, UniProt Q99JB6 188-423).
T1 sequence: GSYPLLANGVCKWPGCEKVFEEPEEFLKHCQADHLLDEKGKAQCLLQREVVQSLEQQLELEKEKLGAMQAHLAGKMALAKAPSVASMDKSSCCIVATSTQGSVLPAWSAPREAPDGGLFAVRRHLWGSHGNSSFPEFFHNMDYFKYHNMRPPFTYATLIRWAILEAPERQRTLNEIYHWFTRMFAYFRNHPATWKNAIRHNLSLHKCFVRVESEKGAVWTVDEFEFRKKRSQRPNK
The assay can be described thus: PD-seq (MBP pull-down with sequencing); 20 mM Tris-HCl pH 7.5, 100 mM NaCl, 1.5 mM MgCl2, 0.4 uM protein, 0.1 uM dsDNA library, 30 min, room temperature, amylose pull-down; high values mean tight binding. Particulars: protein: recombinant; tags: His6-MBP; chain copies: 2; dsDNA, one strand shown. A digest of the protocol: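 Mouse FoxP3 or FoxP1 fragment lacking the N-terminus, His6-MBP-tagged and expressed in E. coli, was incubated at 0.4 µM with 0.1 µM Klenow-filled degenerate double-stranded DNA library for 30 min at room temperature in Tris pH 7.5 buffer with NaCl and MgCl2. Complexes captured on amylose resin were washed three times and their DNA sequenced on Illumina. Binding is reads-per-million enrichment of pull-down over input, replicates pooled.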
For the sequence “GATGATTGTTCTCCCAGCTGATGAATTGCTGTTTTCGAGTAAACAAATTTTCCTAATCTTTCTGTTCAAGCGCCATCTAC”, the binding signal was 2.65 RPM ratio (pull-down/input).
To “GATGATTGTTCTCCCAGCTGATGAATTTTTTATATCGAGTAAACAAATTTTCCTAATCTTTCTGTTCAAGCGCCATCTAC” belongs 0.31 RPM ratio (pull-down/input); to “GATGATTGTTCTCCCAGCTGATGAATTTTGATGTTCGAGTAAACAAATTTTCCTAATCTTTCTGTTCAAGCGCCATCTAC”, 3.91 RPM ratio (pull-down/input).
To “GATGATTGTTCTCCCAGCTGATGAATTAGACAAATCGAGTAAACAAATTTTCCTAATCTTTCTGTTCAAGCGCCATCTAC” belongs 0.417 RPM ratio (pull-down/input).
To “GATGATTGTTCTCCCAGCTGATGAATTTTGTATGTCGAGTAAACAAATTTTCCTAATCTTTCTGTTCAAGCGCCATCTAC” belongs 6.01 RPM ratio (pull-down/input); to “GATGATTGTTCTCCCAGCTGATGAATTCACTAAATCGAGTAAACAAATTTTCCTAATCTTTCTGTTCAAGCGCCATCTAC”, 0.211 RPM ratio (pull-down/input); to “GATGATTGTTCTCCCAGCTGATGAATTCTGCAACTCGAGTAAACAAATTTTCCTAATCTTTCTGTTCAAGCGCCATCTAC”, 5.96 RPM ratio (pull-down/input).
“GATGATTGTTCTCCCAGCTGATGAATTGCGATGGTCGAGTAAACAAATTTTCCTAATCTTTCTGTTCAAGCGCCATCTAC”: the binding signal is 1.01 RPM ratio (pull-down/input).
To “GATGATTGTTCTCCCAGCTGATGAATTAAGTAATTCGAGTAAACAAATTTTCCTAATCTTTCTGTTCAAGCGCCATCTAC” belongs 1.05 RPM ratio (pull-down/input); to “GATGATTGTTCTCCCAGCTGATGAATTGTGTTGGTCGAGTAAACAAATTTTCCTAATCTTTCTGTTCAAGCGCCATCTAC”, 6.68 RPM ratio (pull-down/input).
With “GATGATTGTTCTCCCAGCTGATGAATTTATGTTATCGAGTAAACAAATTTTCCTAATCTTTCTGTTCAAGCGCCATCTAC”, the binding signal is 3.24 RPM ratio (pull-down/input).
For “GATGATTGTTCTCCCAGCTGATGAATTACTCTGCTCGAGTAAACAAATTTTCCTAATCTTTCTGTTCAAGCGCCATCTAC”, the binding signal was 0.3 RPM ratio (pull-down/input).
To “GATGATTGTTCTCCCAGCTGATGAATTATTCATCTCGAGTAAACAAATTTTCCTAATCTTTCTGTTCAAGCGCCATCTAC” belongs 0.399 RPM ratio (pull-down/input); to “GATGATTGTTCTCCCAGCTGATGAATTGTAAACATCGAGTAAACAAATTTTCCTAATCTTTCTGTTCAAGCGCCATCTAC”, 5.2 RPM ratio (pull-down/input); to “GATGATTGTTCTCCCAGCTGATGAATTCGTCGGGTCGAGTAAACAAATTTTCCTAATCTTTCTGTTCAAGCGCCATCTAC”, 0.574 RPM ratio (pull-down/input).
With “GATGATTGTTCTCCCAGCTGATGAATTTCACGCATCGAGTAAACAAATTTTCCTAATCTTTCTGTTCAAGCGCCATCTAC” the figure was 1.01 RPM ratio (pull-down/input); with “GATGATTGTTCTCCCAGCTGATGAATTTCGCCACTCGAGTAAACAAATTTTCCTAATCTTTCTGTTCAAGCGCCATCTAC”, 5.74 RPM ratio (pull-down/input).
To “GATGATTGTTCTCCCAGCTGATGAATTACGTGGGTCGAGTAAACAAATTTTCCTAATCTTTCTGTTCAAGCGCCATCTAC” belongs 0.527 RPM ratio (pull-down/input).
“GATGATTGTTCTCCCAGCTGATGAATTTATTGGTTCGAGTAAACAAATTTTCCTAATCTTTCTGTTCAAGCGCCATCTAC”: the binding signal was 5.89 RPM ratio (pull-down/input).
To “GATGATTGTTCTCCCAGCTGATGAATTGTTACGATCGAGTAAACAAATTTTCCTAATCTTTCTGTTCAAGCGCCATCTAC” belongs 0.792 RPM ratio (pull-down/input).
With “GATGATTGTTCTCCCAGCTGATGAATTTGTGTGGTCGAGTAAACAAATTTTCCTAATCTTTCTGTTCAAGCGCCATCTAC” the figure was 5.5 RPM ratio (pull-down/input); with “GATGATTGTTCTCCCAGCTGATGAATTTGGTGTGTCGAGTAAACAAATTTTCCTAATCTTTCTGTTCAAGCGCCATCTAC”, 3.91 RPM ratio (pull-down/input); with “GATGATTGTTCTCCCAGCTGATGAATTCACTCAATCGAGTAAACAAATTTTCCTAATCTTTCTGTTCAAGCGCCATCTAC”, 0.294 RPM ratio (pull-down/input).
To “GATGATTGTTCTCCCAGCTGATGAATTCGTTTCCTCGAGTAAACAAATTTTCCTAATCTTTCTGTTCAAGCGCCATCTAC” belongs 1.76 RPM ratio (pull-down/input).
“GATGATTGTTCTCCCAGCTGATGAATTAGGACATTCGAGTAAACAAATTTTCCTAATCTTTCTGTTCAAGCGCCATCTAC”: the binding signal was 0.784 RPM ratio (pull-down/input).
To “GATGATTGTTCTCCCAGCTGATGAATTTATCTCCTCGAGTAAACAAATTTTCCTAATCTTTCTGTTCAAGCGCCATCTAC” belongs 0.631 RPM ratio (pull-down/input); to “GATGATTGTTCTCCCAGCTGATGAATTCACCTTATCGAGTAAACAAATTTTCCTAATCTTTCTGTTCAAGCGCCATCTAC”, 0.363 RPM ratio (pull-down/input).
As for “GATGATTGTTCTCCCAGCTGATGAATTCGTCCGTTCGAGTAAACAAATTTTCCTAATCTTTCTGTTCAAGCGCCATCTAC”, the binding signal is 0.459 RPM ratio (pull-down/input).
With “GATGATTGTTCTCCCAGCTGATGAATTGTATCTTTCGAGTAAACAAATTTTCCTAATCTTTCTGTTCAAGCGCCATCTAC” the figure was 1.68 RPM ratio (pull-down/input).
For “GATGATTGTTCTCCCAGCTGATGAATTGCAGAGTTCGAGTAAACAAATTTTCCTAATCTTTCTGTTCAAGCGCCATCTAC”, the binding signal is 0.781 RPM ratio (pull-down/input).
With “GATGATTGTTCTCCCAGCTGATGAATTTTGTTTGTCGAGTAAACAAATTTTCCTAATCTTTCTGTTCAAGCGCCATCTAC” the figure was 7.3 RPM ratio (pull-down/input).

Source of the values: PMC12820563, “FoxP3 forms a head-to-head dimer in vivo and stabilizes its multimerization on adjacent microsatellites”.
